Laboratory results from PubChem BioAssay AID833 (The Scripps Research Institute Molecular Screening Center, 2007).
Out of some 16,000 compounds screened, about 80 (0.5%) were called active. What follows is part of a selection rich in actives, with near analogues and random picks from the rest. A number with no mark means an inactive call. Rule as the data show it: active = activation above about 15%; inactive = the rest.

target: Galanin receptor type 2 (Rattus norvegicus) (UniProt O08726); test: agonists of rat galanin receptor 2 (GALR2) (AID 833); settings: cell-based GALR2 agonist screen; at 10 µM; stronger effect = higher value
Sequence (O08726 whole entry, looked up): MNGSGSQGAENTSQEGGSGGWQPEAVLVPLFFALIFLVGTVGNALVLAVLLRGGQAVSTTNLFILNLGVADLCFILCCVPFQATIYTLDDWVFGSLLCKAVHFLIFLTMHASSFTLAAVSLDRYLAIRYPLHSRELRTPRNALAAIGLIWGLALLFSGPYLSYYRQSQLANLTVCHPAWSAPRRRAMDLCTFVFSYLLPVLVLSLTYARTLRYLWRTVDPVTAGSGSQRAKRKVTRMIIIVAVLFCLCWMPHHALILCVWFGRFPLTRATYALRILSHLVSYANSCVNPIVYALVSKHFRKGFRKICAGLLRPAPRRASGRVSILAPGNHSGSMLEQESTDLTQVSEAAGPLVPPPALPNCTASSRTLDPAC

SMILES | activation
N#Cc1c(-c2cccs2)cc(-c2cccs2)nc1N | 10.7%
Cn1nnnc1SCC(=O)Nc1ccc(OC(F)(F)F)cc1 | -4.06%
O=C(Nc1ccccc1N1CCOCC1)NC1CCN(C(=O)OCc2ccccc2)CC1 | -4.03%
N#Cc1nc(-c2ccccc2)c(-c2ccccc2)nc1C#N | 3.73%
COc1cccc(/C=C2\SC(=S)C(N)C2=O)c1OC (centres undefined) | -1.21%
c1csc(-c2ccc(-c3ccon3)s2)c1 | -4.74%
COC(=O)/C(=C/c1ccccc1)c1ccccc1 | -1.48%
COc1ccc(CCNC(=O)c2ccccc2-c2ccccc2C(=O)O)cc1OC | -7.28%
Cc1nc(-c2ncc(-c3ccccc3)o2)c(C(F)(F)F)o1 | -5.66%
O=[N+]([O-])c1ccc(N2CCOCC2)cc1 | -0.7%
COC(=O)c1cc(OC)c(OC)cc1NS(=O)(=O)c1ccsc1C(=O)OC | -7.2%
O=C(Cn1nnc(N2CCOCC2)n1)N/N=C/c1ccc(-c2cccc([N+](=O)[O-])c2)o1 | -7.32%
CN(C)c1ccc(/C=C(\C#N)S(C)(=O)=O)c(Cl)c1 | -4.37%
CCOC(=O)CN1C(=O)/C(=C\c2ccc(C)o2)N=C1c1ccccc1 | -8.17%
c1ccc2c(-c3csc(-c4ccc5c(c4)OCCO5)n3)csc2c1 | -9.38%
N#Cc1ccc(-c2csc(COc3ccccc3Cl)n2)cc1 | 34% (active)
Clc1ccc(C=NCc2cccnc2)c(Cl)c1 | -5.42%
Fc1cccc(Cl)c1CSc1nccn1-c1cccnc1 | -3.88%
O=C(c1cnn(-c2ccc(Cl)cc2)n1)c1cccs1 | -6.45%
CN([C@H]1CCN2CCc3ccccc3C2C1)S(C)(=O)=O (some centres undefined) | -4.21%

SMILES | activation
COc1cccc2c1c(NS(=O)(=O)c1cn(C)cn1)nn2C | -5.19%
CC(C)(C)c1ccc(C(=O)CC(N)=O)cc1 | -7.09%
CNC(=S)NNC(=O)c1cc(C)on1 | -5.05%
NNC(=O)c1csc(COc2ccc(C3SCCS3)cc2)n1 | -7.31%
CCOC(=O)c1cc(CC)sc1NC(=O)c1cccnc1Oc1ccccc1 | -8.18%
CN(C)c1cccc2c1c(NC(=O)Nc1ccc(OCc3ccccc3)cc1)nn2C | -3.92%
O=C(Nc1ccc(C(F)(F)F)cn1)c1ccc(Oc2cc(Cl)cc(Cl)c2)o1 | -5.62%
Cc1noc(C)c1C(=O)Oc1cccc2cccnc12 | 3.32%
COc1cc(NC(=O)c2ncc(C(F)(F)F)cc2Cl)c(C(=O)O)cc1OC | -7.07%
CO/N=C1\C(=O)N(C)c2ccccc21 | -3.65%
O=S(=O)(c1ccc(Cl)c(Cl)c1)N1CCc2c([nH]c3ccccc23)C1C(F)(F)F (centres undefined) | -11.8%
Cc1ccc(SCC(=O)Nc2ccc(F)cc2F)cc1 | -5.06%
COC(=O)c1ccc(S(=O)(=O)NNC(=O)c2cn3cc(C(F)(F)F)cc(Cl)c3n2)n1C | -7.71%
Cc1cc(CNCC(O)C(F)(F)F)no1 (centres undefined) | -7.81%
COC(=O)c1ccsc1NC(C)=O | -5.28%
COC(=O)C1=C(c2ccccc2)C(c2ccccc2)=C(C(=O)OC)C1=O | -1.25%
N/N=c1/nc2sccn2c2ncccc12 | -4.92%
CC(=O)c1ccc(C#Cc2ccccc2)cc1 | -6.33%
CCOc1ccc(C(N)=O)c(SCC(=O)O)c1 | -10.1%
